# Values without a mark were called inactive. Inconclusive results are not listed. A call without a number means that no potency is given here. The source made the active and inactive calls. Unless noted, calls come from the whole dose curve; as a rule, active = well fitted curve in the direction sought with a large enough effect in the repeat runs; inconclusive = weak or mixed curves; inactive = no such curve, though single readings can be large; an effect the other way counts as inactive or inconclusive.
# Key:
# [1] = qHTS assay for small molecule agonists of the p53 signaling pathway (AID 651631; calls by dose curve; note: nearly all actives have a fitted effect of over 15% in size; note: potency is the fitted concentration of half-maximal effect)
# In short: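 Testing took place in human colorectal HCT-116 cells with stable p53RE-driven beta-lactamase. After 16 h of compound exposure at 37 °C, a FRET substrate was added and fluorescence recorded 2 h later.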
# [2] = qHTS assay for small molecules that induce genotoxicity in human embryonic kidney cells expressing luciferase-tagged ATAD5 (AID 651632); note: nearly all actives have a fitted effect of over 15% in size; note: potency is the fitted concentration of half-maximal effect
# In short: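 HEK293T cells carrying luciferase-tagged ATAD5 were given compound or DMSO vehicle and incubated 16 hr at 37C, 5% CO2. Luciferase activity was read after 30 min at room temperature with Amplite; a rise signals genotoxic stress.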
# [3] = qHTS assay for small molecule agonists of the p53 signaling pathway - cell viability (AID 651633; calls by dose curve; note: nearly all actives have a fitted effect of over 30% in size; note: potency is the fitted concentration of half-maximal effect)
# In short: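 p53RE-bla cells were treated with compound for 16 hours at 37 C. Cytotoxicity was then measured as CellTiter-Glo luminescence after 30 min at room temperature.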
# [4] = qHTS assay for small molecules that induce genotoxicity in human embryonic kidney cells expressing luciferase-tagged ATAD5 - cell viability (AID 651634; calls by dose curve; note: nearly all actives have a fitted effect of over 25% in size; note: potency is the fitted concentration of half-maximal effect)
# In short: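 HEK293T cells carrying luciferase-tagged ATAD5, 2,000 cells/well, exposed to compound for 15.5 hr at 37C. Viability read as live-cell protease activity by CellTiter-Fluor fluorescence after 30 min at 37C.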
# [5] = qHTS assay for small molecule disruptors of the mitochondrial membrane potential - cell viability (AID 720634; calls by dose curve; note: nearly all actives have a fitted effect of over 20% in size; note: potency is the fitted concentration of half-maximal effect)
# In short: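 HepG2 cells, 2,000 per well, attached overnight, then treated 1 hr at 37 C, 5% CO2. Viability read as ATP by CellTiter-Glo luminescence after 30 min at room temperature. Read in the same wells as the m-MPI membrane-potential dye assay.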
# [6] = qHTS assay to test for compound auto fluorescence at 590 nm (red) in HepG2 cells (AID 720674)
# In short: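 HepG2 cells, 2,000 per well in MEM with 10% FBS, attached overnight at 37 C, then got 23 nL compound or DMSO. After 1 hr at 37 C, 5% CO2, red fluorescence was read at 540/590 nm against Rose Bengal sodium as reference.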
# [7] = qHTS assay to test for compound auto fluorescence at 535 nm (green) in HepG2 cells (AID 720675)
# [8] = qHTS assay to test for compound auto fluorescence at 460 nm (blue) in HEK293 cells (AID 720678)
# In short: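 HEK293 cells (2,000/well, medium with 10% dialyzed FBS) attached 4-5 hr, then exposed to compound overnight at 37C, 5% CO2. Blue fluorescence read at 405/460 nm, with triamterene as reference fluorophore.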
# [9] = qHTS assay to test for compound auto fluorescence at 590 nm (red) in HEK293 cells (AID 720679)
# In short: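 HEK293 cells (2,000/well, 10% dialyzed FBS) attached 4-5 hr, then dosed with compound or DMSO and incubated overnight at 37C, 5% CO2. Red fluorescence read at 540/590 nm, Rose Bengal sodium as reference fluorophore.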
# [10] = qHTS assay to test for compound auto fluorescence at 535 nm (green) in HEK293 cells (AID 720680)
# [11] = qHTS assay to test for compound auto fluorescence at 460 nm (blue) in HEK293 cell free culture (AID 720681)
# In short: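 Compounds were added to cell-free DMEM with 10% FBS and fluorescence read directly. The blue channel used 405 nm excitation and 460 nm emission, with triamterene as the reference fluorophore.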
# [12] = qHTS assay to test for compound auto fluorescence at 590 nm (red) in HEK293 cell free culture (AID 720683)
# In short: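 Cell-free wells of DMEM with 10% FBS received compound, and intrinsic fluorescence was read at excitation/emission 540/590 nm. Values expressed as equivalence to Rose Bengal sodium.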
# [13] = qHTS assay to test for compound auto fluorescence at 590 nm (red) in HepG2 cell free culture (AID 720684)
# In short: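 Compounds are added to culture medium (MEM, 10% FBS) lacking cells, then fluorescence is read at excitation 540 nm, emission 590 nm, with Rose Bengal sodium as the equivalency standard.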
# [14] = qHTS assay to test for compound auto fluorescence at 460 nm (blue) in HepG2 cell free culture (AID 720685)
# In short: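 Compound (23 nL) or DMSO pinned into cell-free MEM with 10% FBS; blue fluorescence read at 405/460 nm excitation/emission, expressed as auto-fluorescence equivalency to triamterene.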
# [15] = qHTS assay to test for compound auto fluorescence at 535 nm (green) in HepG2 cell free culture (AID 720686)
# [16] = qHTS assay to test for compound auto fluorescence at 460 nm (blue) in HepG2 cells (AID 720687)
# In short: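 HepG2 cells in MEM with 10% FBS, attached overnight at 37 C, were exposed to compound or DMSO for 1 hr at 37 C, 5% CO2. Blue fluorescence was read at 405/460 nm, with triamterene as reference fluorophore.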
# [17] = biological target: Glucocorticoid receptor (Homo sapiens) (UniProt P04150); assay: qHTS assay to identify small molecule agonists of the glucocorticoid receptor (GR) signaling pathway (AID 720691; active = well fitted activation curve with a large enough effect in the signal ratio in the repeat runs, not every such curve was filed as active; the % refers to the signal ratio)
# In short: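 GR-bla HeLa cells carrying a GRE-driven beta-lactamase reporter, exposed to compounds for 18 h at 37 C. Reporter activation read as fluorescence after 2 h with LiveBLAzer B/G FRET substrate at room temperature.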
# [18] = qHTS assay to test for compound auto fluorescence at 535 nm (green) in HEK293 cell free culture (AID 720682)
# In short: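 DMEM + 10% FBS, cell-free; cpd or DMSO pinned in; Ex485/Em535 read; output as fluorescein-equivalent signal.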
# [19] = biological target: Glucocorticoid receptor (Homo sapiens) (UniProt P04150); assay: qHTS assay to identify small molecule antagonists of the glucocorticoid receptor (GR) signaling pathway (AID 720692; active = well fitted inhibition curve with a large enough effect in the signal ratio in the repeat runs, not every such curve was filed as active; the % refers to the signal ratio)
# In short: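 GR-bla HeLa cells carrying a GRE-driven beta-lactamase reporter received compound after 4 h plating, then dexamethasone (5 nM final). After 18 h at 37C, the FRET substrate was loaded for 2 h at room temperature and fluorescence read.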
# [20] = qHTS assay for small molecule disruptors of the mitochondrial membrane potential (AID 720635); note: potency is the fitted concentration of half-maximal effect
# In short: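 HepG2 cells exposed to compound 1 hr at 37C, then Mito-MPS dye 30 min. Ratio read of aggregate (540/590 nm) versus monomer (490/535 nm) fluorescence.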
# Chain of Glucocorticoid receptor (Homo sapiens) (P04150 whole entry, looked up): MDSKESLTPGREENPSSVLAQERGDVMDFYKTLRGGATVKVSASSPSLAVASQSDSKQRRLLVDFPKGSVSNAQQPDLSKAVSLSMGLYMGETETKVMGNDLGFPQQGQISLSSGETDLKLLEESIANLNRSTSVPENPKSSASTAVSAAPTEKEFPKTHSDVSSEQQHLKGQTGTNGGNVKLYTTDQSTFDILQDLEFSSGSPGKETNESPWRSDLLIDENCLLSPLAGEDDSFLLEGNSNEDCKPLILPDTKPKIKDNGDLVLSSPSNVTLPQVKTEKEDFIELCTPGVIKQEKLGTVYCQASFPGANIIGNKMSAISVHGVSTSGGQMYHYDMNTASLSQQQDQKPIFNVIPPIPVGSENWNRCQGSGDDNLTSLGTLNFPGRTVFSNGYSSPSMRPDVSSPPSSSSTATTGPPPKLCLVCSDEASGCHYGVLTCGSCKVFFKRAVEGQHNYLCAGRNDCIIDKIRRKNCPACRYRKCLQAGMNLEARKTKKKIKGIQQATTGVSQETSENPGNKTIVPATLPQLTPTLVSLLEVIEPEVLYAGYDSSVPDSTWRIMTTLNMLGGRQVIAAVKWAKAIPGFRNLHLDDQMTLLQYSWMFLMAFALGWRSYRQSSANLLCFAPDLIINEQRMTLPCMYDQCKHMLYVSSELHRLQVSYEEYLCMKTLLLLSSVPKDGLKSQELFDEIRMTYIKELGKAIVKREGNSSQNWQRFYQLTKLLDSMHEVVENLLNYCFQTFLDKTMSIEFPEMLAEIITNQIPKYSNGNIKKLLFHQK
Structure (SMILES),Potency [1],Potency [2],Potency [3],Potency [4],Potency [5],outcome [6],outcome [7],Potency [8],outcome [9],outcome [10],Potency [11],outcome [12],outcome [13],Potency [14],outcome [15],Potency [16],Potency [17],outcome [18],Potency [19],Potency [20]
CCCCCCCCCBr,inactive,inactive,inactive,inactive,inactive,inactive,inactive,inactive,inactive,inactive,inactive,inactive,inactive,inactive,inactive,inactive,inactive,,,
FC(F)(F)c1cccc(C2=CCN(CCc3ccc4ccccc4c3)CC2)c1,inactive,inactive,inactive,inactive,inactive,inactive,inactive,inactive,inactive,inactive,inactive,inactive,inactive,inactive,inactive,inactive,inactive,inactive,inactive,
CN(C)CCc1c[nH]c2ccc(O)cc12,inactive,inactive,inactive,inactive,inactive,inactive,inactive,inactive,inactive,inactive,inactive,inactive,,inactive,inactive,inactive,inactive,,,
FC(Cl)(Cl)Cl,inactive,inactive,inactive,inactive,inactive,inactive,inactive,inactive,inactive,inactive,inactive,inactive,inactive,,,inactive,inactive,inactive,,
CCCN(CCC)CCc1c[nH]c2ccccc12,inactive,inactive,inactive,inactive,inactive,inactive,inactive,inactive,inactive,inactive,inactive,inactive,inactive,inactive,inactive,inactive,inactive,inactive,inactive,
CN(C)CCc1c[nH]c2cccc(O)c12,inactive,inactive,inactive,inactive,inactive,inactive,inactive,inactive,inactive,inactive,inactive,inactive,inactive,,inactive,inactive,inactive,inactive,inactive,inactive
CC(C)(C)OO,inactive,inactive,inactive,inactive,inactive,inactive,inactive,inactive,inactive,inactive,inactive,inactive,inactive,inactive,inactive,inactive,,inactive,,inactive
CC(=O)/C=C/c1ccc2c(c1)OCO2,30.8 µM (active),inactive,inactive,inactive,inactive,,inactive,inactive,inactive,inactive,inactive,inactive,,inactive,inactive,inactive,inactive,,,
CC(=O)OC1(c2ccccc2)CCN(CCc2ccccc2)CC1,inactive,inactive,inactive,inactive,inactive,inactive,inactive,inactive,inactive,inactive,inactive,inactive,inactive,,inactive,inactive,,inactive,,
[CH3][Hg][Cl],30.5 µM (active),4.84 µM (active),24.3 µM (active),27.2 µM (active),27.2 µM (active),,inactive,inactive,inactive,inactive,inactive,inactive,,,,inactive,,,,19.3 µM (active)
CCC(C)(C)C(=O)OC1=C(c2ccc(Cl)cc2Cl)C(=O)OC12CCCCC2,7.7 µM (active),,61.1 µM (active),inactive,,inactive,inactive,inactive,inactive,inactive,inactive,inactive,,inactive,inactive,inactive,inactive,inactive,,
COc1cc(C=O)cc2c1[C@H](COC(N)=O)[C@]1(OC(C)=O)ON2C[C@H]2[C@@H]1N2C(C)=O,1.54 µM (active),inactive,,,inactive,inactive,inactive,inactive,inactive,inactive,inactive,inactive,inactive,inactive,,inactive,,,,
O=CC(Br)(Br)Br,13.6 µM (active),9.66 µM (active),inactive,30.5 µM (active),,inactive,inactive,inactive,inactive,inactive,inactive,inactive,inactive,inactive,,inactive,,inactive,,30.5 µM (active)

# Source: PubChem BioAssay (Tox21)
